Glyco luc inh: N-linked glycosylation inhibition | D54 ERlucT glycosylation luciferase reporter, 24 h; percent of 100 nM tunicamycin response | reporter increase, % at 12.5 µM | 360,000 tested, 0.23% active;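 active means mean luciferase reporter signal, scaled so untreated is 0 and the glycosylation-blocking control 100, at or above a set limit in every replicate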;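 further: luciferase carries N-glycosylation sites so blocking glycosylation raises the light; 0% = median of neutral control wells and 100% = median of 100 nM tunicamycin wells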
esBAF inh: inhibitors of esBAF chromatin remodeling in mouse ES cells; Bmi1-luciferase knock-in reporter, 24 h; 100% = twice the neutral-well signal; AID 602393; 350,000 tested, 2% active; reporter increase, % at 12.5 µM; in the data active means activation above about 40%;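 further: 0% = median of the plate's neutral control wells and 100% = double that signal; a rise in the Bmi1 reporter signal indicates esBAF inhibition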
Vif imaging: blocks HIV Vif function | inhibition, % at 7.49 µM | 340,000 tested, 0.35% active | HEK293T cells, Vif self-association by quenched fluorescence, imaging, 24 h; in the data active means inhibition above about 50%, passing the limit was not always enough
Wnt bcat act: Wnt/beta-catenin pathway activation; 300,000 tested, 1.2% active; AID 743398; Wnt/beta-catenin reporter cell assay, activator, plate reader; activation, % at 9.35 µM; in the data active means activation above about 30%, passing the limit was not always enough;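 further: 0% = neutral control wells and 100% = positive control wells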
PvdQ acylase: P. aeruginosa PvdQ acylase inhibition; purified PvdQ acylase, fluorescence plate reader; inhibition, % at 10 µM; 340,000 tested, 0.063% active; AID 488965; in the data active means inhibition above about 30%, passing the limit was not always enough;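 further: 0% = vehicle neutral wells and 100% = reference inhibitor wells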
MITF TRPM1 HTS: increases MITF-driven TRPM1 promoter luciferase signal; 300,000 tested, 0.75% active; activation, % at 12.5 µM; SK-MEL-5 TRPM1-promoter luciferase, 24 h; % of positive control, neutral wells = 0;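 active means mean activation of at least 80% with every replicate also reaching 80%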;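 further: 0% = neutral control wells and 100% = parthenolide positive control wells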
An asterisk follows results filed as active; ? = inconclusive; . = not tested or not shown. Most compounds without a hit are left out; they make up all but 2.9% or so of the library.

SMILES | Glyco luc inh | esBAF inh | Vif imaging | Wnt bcat act | PvdQ acylase | MITF TRPM1 HTS
COc1ccc(NC(=O)c2cc3ccccc3cc2O)cc1 | -5 | ? | -7 | 35* | 9 | 79
C[C@H](CO)N1C[C@H](C)[C@@H](CN(C)S(=O)(=O)c2cn(C)cn2)OCCCC[C@H](C)Oc2ccc(NC(=O)Nc3ccc4c(c3)OCO4)cc2C1=O | . | 44* | . | . | . | .
O=C(/C=C/c1ccc2c(c1)OCO2)Nc1nncs1 | -7 | . | 3 | 61* | . | .
CCOC(=O)COc1ccc(S(=O)(=O)Nc2ccc(C)cc2)cc1 | 6 | -2 | 12 | . | -17 | 2
COc1c(C(=O)Nc2nnc(C3CC3)s2)csc1Cl | -1 | 48* | 2 | 24 | 3 | 36
CNC[C@@H]1OCCCC[C@@H](C)Oc2ccc(NS(=O)(=O)c3c(C)noc3C)cc2C(=O)N([C@@H](C)CO)C[C@H]1C | . | 4 | . | . | . | .
Nc1nc(-c2cc3ccccc3o2)cs1 | -4 | ? | -6 | 56* | 1 | 102*
Clc1ccc(OCCSc2ncccn2)c2ccccc12 | -2 | 20 | 0 | 14 | 8 | 41
O=C(C[C@H]1C=C[C@H](NS(=O)(=O)c2ccc(F)cc2)[C@@H](CO)O1)NC1CCCCC1 | . | 2 | . | . | . | .
CNC(=O)CSc1nc(SC)ns1 | 4 | . | -7 | 10 | -12 | -9
COCC#Cc1cnc2c(c1)C(=O)N([C@H](C)CO)C[C@H](C)[C@@H](CN(C)C(=O)C1CCCCC1)O2 | . | 3 | . | . | . | .
O=C(Nc1ccc(F)cc1)Nc1ccc(N2CCOCC2)c2nonc12 | -2 | . | 2 | 14 | -1 | 94*
COc1ccc(C(=O)CSc2ncnc3nc[nH]c23)cc1 | -2 | . | 1 | 4 | -14 | .
COc1cc(OC)cc(OC)c1 | 0 | 5 | -3 | 4 | . | .
O=C(Nc1nc2ccccc2s1)c1ccc2sc([C@H]3C[C@H](O)[C@@H](CO)O3)nc2c1 | -4 | 55* | -8 | 5 | . | .
Cn1c(SCc2ccccc2)nnc1-c1c[nH]c2ccccc12 | 2 | 81* | 2 | 23 | -1 | .
Cc1ccc(NC(=O)c2cc(N(C)C)ccc2[P+](=O)O)cc1 | 0 | 45* | 30 | 13 | -7 | 55
CN1[C@H](C(=O)NCC2CCCCC2)[C@@H](CO)[C@@H]2Cn3c(cccc3=O)[C@@H]21 | . | 2 | . | . | . | .
Cc1ccc(C(=O)Nc2ccccc2C(=O)N2CC(C)OC(C)C2)cc1 (stereo not given) | 46* | -5 | 5 | -1 | . | .
O=C(NCC[C@@H]1CC[C@@H](NC(=O)C2CC2)[C@H](CO)O1)Nc1ccc(Cl)cc1 | . | 25 | . | . | . | .
Cc1cc(OCc2cc(C(=O)N3CCCCCC3)no2)cc(C)c1Cl | 2 | 48* | 1 | 35* | -8 | ?
O=[N+]([O-])c1ccc(Cl)c(S(=O)(=O)Nc2cccc(-c3ccc(N4CCOCC4)nn3)c2)c1 | -1 | 32 | -3 | 10 | -7 | 86*
CC(=O)N1N=C(c2ccc(Cl)cc2)CC1c1ccc([N+](=O)[O-])cc1 (stereo not given) | 1 | 1 | -1 | 0 | 6 | .
C[C@@H]1CN([C@@H](C)CO)S(=O)(=O)c2ccc(C#Cc3ccc(F)cc3)cc2O[C@@H]1CN(C)S(=O)(=O)c1ccc(F)cc1 | . | -8 | . | . | . | .
O=c1[nH]c2ccccc2c2nc3ccccn3c12 | 10 | 49* | -1 | -4 | -6 | .
SMILES | Glyco luc inh | esBAF inh | Vif imaging | Wnt bcat act | PvdQ acylase | MITF TRPM1 HTS
CCN1CCN(C(=O)c2cc(COc3ccc(C(C)=O)cc3OC)on2)CC1 | -3 | 71* | 11 | 38* | -18 | 75
COCC(=O)N1[C@H](CO)[C@H]2c3ccccc3N(C(=O)C3CC3)C[C@H]21 | . | 0 | . | . | . | .
O=C(Nc1cc2c(cc1Cl)OCCCO2)c1ccc(F)cc1 | -1 | . | 5 | 51* | -1 | 76
NC(=O)CC(NC(=O)c1ccc(Br)cc1)c1ccc(N2CCCCCCC2)c([N+](=O)[O-])c1 (stereo not given) | 43* | 2 | -1 | -8 | -15 | 40
COc1ccc(NC(=O)c2ccc(C)cc2)cc1 | -13 | -30 | 3 | 9 | -9 | 42
CSc1ccccc1OCc1cc(C(=O)NCCc2ccco2)no1 | 0 | 65* | 15 | 6 | -11 | 53
